# According to PubChem BioAssay (NCATS):
# Values without a mark were called inactive. Inconclusive results are not listed. Where a call stands in place of a potency, no number is given. Calls of active or inactive are those of the source. Calls come from the whole dose curve; as a rule, active = well fitted curve in the direction sought with a large enough effect; inconclusive = small, poorly fitted or top-dose-only effect, or another doubt; inactive = no such curve, though single readings can be large; an effect the other way counts as inactive or inconclusive.
# Experiments:
# [1] = P-glycoprotein substrates identified in KB-8-5-11 adenocarcinoma cell line, qHTS therapeutic library screen (AID 1346987); note: nearly all actives have a fitted effect of over 65% in size; note: potency is the fitted concentration of half-maximal effect
# How it was run: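 Human cervical adenocarcinoma KB-8-5-11 cells, selected in colchicine to over-express P-gp and assayed without it, were exposed for 72 h to titrated compounds. An ATP-based luminescent viability signal gave AC50.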
# [2] = system: Zika virus NS2B-NS3 protease (linked construct); assay: Primary screen NINDS Rhodamine qHTS for Zika virus inhibitors (AID 1347160); note: nearly all actives have a fitted effect of over 55% in size
# How it was run: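 Single-chain NS2B-NS3 protease, 25 nM, pH 8.0; compounds preincubated 15 min. Activity: Rhodamine110 release from 1.5 microM substrate over 15 min, room temperature, data fitted to 4-parameter Hill.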
# [3] = target: Calcium and integrin-binding protein 1 (Homo sapiens) (UniProt Q99828); assay: Primary qHTS for Identification of Calcium Integrin Binding Protein 1 (CIB1) Competitor (AID 1508620);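 note: GST tagged CIB1 binding a fluorescein labelled alphaIIb integrin peptide tracer; top concentration of the series differs between compounds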
# How it was run: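 CIB1-GST (1 uM final) and compound incubated 15 min at room temperature before adding FITC-alphaIIb peptide tracer (100 nM final). Competition for binding read by fluorescence polarization (ex 480, em 540) after another 15 min at room temperature.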
# [4] = Primary qHTS for inhibitors of nuclear receptor binding SET domain protein 2 (NSD2) in an isogenic RCH-ACV NSD2 p.E1099K mutant (9B) (AID 1645876); note: nearly all actives have a fitted effect of over 70% in size; note: potency is the fitted concentration of half-maximal effect
# [5] = target: Phospholipid hydroperoxide glutathione peroxidase GPX4 (Homo sapiens) (UniProt P36969); assay: Primary qHTS Assay for Inhibitors of Recombinant Selenoprotein Glutathione Peroxidase 4 (GPX4) (AID 1845192); note: nearly all actives have a fitted effect of over 65% in size
# How it was run: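 NADPH consumption followed by fluorescence at 340/450 nm, t=0 and after 15 min at room temperature. Reaction started with cumene hydroperoxide (0.5 mM final) after 30 min compound–GPX4 preincubation; final 200 nM GPX4, 100 nM GR, 1 mM GSH, 0.5 mM NADPH.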
# [6] = target: Luciferin 4-monooxygenase (Photinus pyralis) (UniProt P08659); assay: Primary firefly luciferase (FLuc) qHTS assay for identification of artifact compounds. (AID 1845220); conditions: outcome: dose series up to 54.1 µM unless noted; note: nearly all actives have a fitted effect of over 60% in size
# How it was run: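 Compounds sat 15 min at room temperature with 10 uM luciferin and 10 uM ATP (pH 7.6 Tris acetate). Firefly luciferase (10 nM final) was then added, and luminescence was read 5 min later. Data normalized to no-enzyme and DMSO controls were Hill-fitted.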
# [7] = system: Nanoluciferase (engineered Oplophorus gracilirostris luciferase); assay: Primary Nanoluciferase (NLuc) qHTS assay for identification of artifact compounds. (AID 1845222)
# How it was run: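 Luminescence from secreted NLuc (filtered, 1:55-diluted S16 cell medium) read 5 min after Nano-Glo substrate; compounds preincubated 15 min, RT. Hill fits of inhibition normalized to DMSO and no-enzyme.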
# [8] = Primary redox qHTS assay for identification of artifact compounds. (AID 1845223); note: potency is the fitted concentration of half-maximal effect
# How it was run: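 Redox-cycling detection via DTT (250 uM final) oxidation coupled to Amplex Red (25 uM)/HRP (250 mU/mL) in HBSS. 15 min preincubation plus 30 min after DTT, room temperature. Ex/Em 525/598 nm; 4-parameter Hill fit against DMSO and 10 uM DA3003.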
# CRL-7250 = normal cell line; assay: Cytotoxic Profiling of Annotated Libraries Using Quantitative High-Throughput Screening (AID 1296008); conditions: Five cell lines viability, CellTiter-Glo ATP luminescence, 48-72 h; max response: hits give low values; note: nearly all actives have a fitted effect of over 60% in size; note: potency is the fitted concentration of half-maximal effect
# How it was run: (§1)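 Cytotoxicity was measured as CellTiter-Glo ATP luminescence, read after 10 min at room temperature. Compound treatment of the cells lasted 48 or 72 hr at 37 degrees Celsius in a qHTS format.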
# HEK293 = assay: as above; conditions: Five cell lines viability, CellTiter-Glo ATP luminescence, 48-72 h; max response: hits give low values
# How it was run: as §1
# NIH3T3 = assay: as above; conditions: Five cell lines viability, CellTiter-Glo ATP luminescence, 48-72 h; max response: hits give low values
# How it was run: as §1
# C33A = assay: Primary qHTS to identify gynecologic anti-cancer compounds using libraries of approved drugs and bioactive compounds (AID 1345084); conditions: Gynecologic cancer cell panel viability, ATPlite luminescence, 48 h; series mostly up to 57.5 µM; note: nearly all actives have a fitted effect of over 55% in size; note: potency is the fitted concentration of half-maximal effect
# How it was run: (§2)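 Measured: luminescence after ATPlite addition (15 min, RT). Exposure: 48 h, 37 C, 5% CO2.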
# CASKI = assay: as above; conditions: Gynecologic cancer cell panel viability, ATPlite luminescence, 48 h; series mostly up to 57.5 µM
# How it was run: as §2
# Es-2 = assay: as above; conditions: Gynecologic cancer cell panel viability, ATPlite luminescence, 48 h; series mostly up to 57.5 µM
# How it was run: as §2
# OV90 = assay: as above; conditions: Gynecologic cancer cell panel viability, ATPlite luminescence, 48 h; series mostly up to 57.5 µM
# How it was run: as §2
# HaCat = assay: Cytotoxic Profiling of Annotated Libraries Using Quantitative High-Throughput Screening (AID 1296008); conditions: Five cell lines viability, CellTiter-Glo ATP luminescence, 48-72 h; max response: hits give low values; note: nearly all actives have a fitted effect of over 60% in size; note: potency is the fitted concentration of half-maximal effect
# How it was run: as §1
# Hek293T = assay: Primary qHTS to identify gynecologic anti-cancer compounds using libraries of approved drugs and bioactive compounds (AID 1345084); conditions: Gynecologic cancer cell panel viability, ATPlite luminescence, 48 h, control line for the selectivity index; series mostly up to 57.5 µM; note: nearly all actives have a fitted effect of over 55% in size; note: potency is the fitted concentration of half-maximal effect
# How it was run: as §2
# PA-1 = assay: as above; conditions: Gynecologic cancer cell panel viability, ATPlite luminescence, 48 h; series mostly up to 57.5 µM
# How it was run: as §2
# Tov-21-G = assay: as above; conditions: Gynecologic cancer cell panel viability, ATPlite luminescence, 48 h; series mostly up to 57.5 µM
# How it was run: as §2
# Tov112D = assay: as above; conditions: Gynecologic cancer cell panel viability, ATPlite luminescence, 48 h; series mostly up to 57.5 µM
# How it was run: as §2
# Chain of Phospholipid hydroperoxide glutathione peroxidase GPX4 (Homo sapiens) (P36969 whole entry, looked up): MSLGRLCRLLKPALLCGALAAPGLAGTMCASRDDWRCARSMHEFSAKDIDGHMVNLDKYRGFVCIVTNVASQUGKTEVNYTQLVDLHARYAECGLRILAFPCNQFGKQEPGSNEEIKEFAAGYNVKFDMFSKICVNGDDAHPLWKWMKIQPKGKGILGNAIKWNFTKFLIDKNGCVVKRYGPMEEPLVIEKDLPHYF
# Chain of Calcium and integrin-binding protein 1 (Homo sapiens) (Q99828 whole entry, looked up): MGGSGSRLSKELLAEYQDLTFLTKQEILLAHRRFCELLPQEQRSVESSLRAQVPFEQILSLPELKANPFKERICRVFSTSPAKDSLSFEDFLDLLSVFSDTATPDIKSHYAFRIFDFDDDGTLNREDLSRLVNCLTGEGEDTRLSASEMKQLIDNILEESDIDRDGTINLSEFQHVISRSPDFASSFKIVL
compound,measurement,setting,value
C[C@]12CC[C@H](O)C[C@@H]1CC[C@@H]1[C@@H]2CC[C@]2(C)[C@@H](C3=CC(=O)OC3)CC[C@]12O,Potency,[1],11.4 µM (active)
same,Potency,[2],inactive
same,Potency,[3],inactive
same,Potency,[4],2.84 µM (active)
same,Potency,[5],inactive
same,outcome,[6],inactive
same,Potency,[7],inactive
same,Potency,[8],inactive
same,Potency,CRL-7250,4.53 µM (active)
same,Potency,HEK293,5.08 µM (active)
same,max response,NIH3T3,3.54%
same,Potency,C33A,7.94 µM (active)
same,Potency,CASKI,inactive
same,Potency,Es-2,8.91 µM (active)
same,Potency,OV90,inactive
CCOc1ccc(Oc2ccc(OCc3cc(F)ccc3F)cc2)c(N)c1,Potency,[1],inactive
same,Potency,[2],inactive
same,Potency,[5],inactive
same,outcome,[6],inactive
same,Potency,[7],inactive
same,Potency,[8],inactive
same,outcome,CRL-7250,inactive
same,max response,HaCat,-5.94%
same,max response,NIH3T3,-0.81%
same,Potency,C33A,inactive
same,Potency,CASKI,inactive
same,Potency,Es-2,inactive
same,Potency,Hek293T,inactive
same,Potency,OV90,inactive
same,Potency,PA-1,inactive
same,Potency,Tov-21-G,inactive
same,Potency,Tov112D,inactive
C=C1C2(C)CC3C(C)(O)C4=CC(=O)OC(C)(C)C4=CCC3(C)C13C(=O)OC(C)C3(O)C2=O (stereo unspecified),Potency,[1],inactive
same,Potency,[2],inactive
same,Potency,[5],inactive
same,outcome,[6],inactive
same,Potency,[7],inactive
same,Potency,[8],0.733 µM (active)
same,max response,CRL-7250,-8.29%
same,max response,HEK293,-2.5%
same,max response,NIH3T3,-1.67%
same,Potency,C33A,inactive
same,Potency,CASKI,inactive
same,Potency,Es-2,inactive
same,Potency,Hek293T,inactive
same,Potency,OV90,inactive
same,Potency,PA-1,inactive
same,Potency,Tov-21-G,inactive
same,Potency,Tov112D,inactive
C=C1C(=O)CC2OC2(C)CC2OC(=O)C(=C)C2C(O)C1OC(=O)/C(C)=C\C (stereo unspecified),Potency,[2],inactive
same,Potency,[3],inactive
same,Potency,[4],2.26 µM (active)
same,Potency,[5],inactive
same,outcome,[6],inactive
same,Potency,[7],inactive
same,Potency,[8],inactive
same,Potency,CRL-7250,10.1 µM (active)
same,Potency,HEK293,4.53 µM (active)
same,Potency,OV90,inactive
same,Potency,Tov112D,inactive
O=C(N1CCCCC1Cc1ccccc1)n1cc(-c2ccc(-c3ccccc3)cc2)nn1 (stereo unspecified),Potency,[2],inactive
same,Potency,[3],inactive
same,Potency,[5],inactive
same,outcome,[6],inactive
same,Potency,[7],inactive
same,Potency,[8],inactive
same,max response,CRL-7250,2.49%
same,outcome,HaCat,inactive
same,outcome,NIH3T3,inactive
same,Potency,C33A,inactive
same,Potency,CASKI,inactive
same,Potency,Es-2,inactive
same,Potency,Hek293T,inactive
same,Potency,OV90,inactive
same,Potency,PA-1,inactive
same,Potency,Tov-21-G,inactive
same,Potency,Tov112D,inactive
CN=C(NS(=O)(=O)c1ccc(Cl)cc1)N1C[C@H](c2ccccc2)C(c2ccc(Cl)cc2)=N1,Potency,[2],inactive
same,Potency,[3],inactive
same,Potency,[5],inactive
same,outcome,[6],inactive
same,Potency,[7],inactive
same,Potency,[8],inactive
same,outcome,CRL-7250,inactive
same,max response,HaCat,-7.89%
same,max response,NIH3T3,4.13%
same,Potency,C33A,inactive
same,Potency,CASKI,inactive
same,Potency,Es-2,inactive
same,Potency,Hek293T,inactive
same,Potency,OV90,inactive
same,Potency,PA-1,inactive
same,Potency,Tov-21-G,inactive
same,Potency,Tov112D,inactive
CC(=O)O[C@H]1C[C@]2(O)[C@@H]3CC[C@@H]4C[C@@H](O)CC[C@]4(C)[C@H]3CC[C@]2(C)[C@H]1c1ccc(=O)oc1,Potency,[1],0.0517 µM (active)
same,Potency,[2],inactive
same,Potency,[3],inactive
same,Potency,[4],0.0459 µM (active)
same,Potency,[5],inactive
same,outcome,[6],inactive
same,Potency,[7],inactive
same,Potency,[8],inactive
same,Potency,CRL-7250,0.0517 µM (active)
same,Potency,HEK293,0.0461 µM (active)
same,max response,NIH3T3,-9.3%
same,Potency,C33A,0.0282 µM (active)
same,Potency,CASKI,0.398 µM (active)
same,Potency,Es-2,0.1 µM (active)
same,Potency,Hek293T,0.0891 µM (active)
same,Potency,PA-1,0.1 µM (active)
same,Potency,Tov-21-G,0.0891 µM (active)
C[C@]12CC[C@H](O)C[C@@H]1CC[C@@H]1[C@@H]2CC[C@]2(C)C(=O)CC[C@@H]12,Potency,[1],inactive
same,Potency,[2],inactive
same,Potency,[3],inactive
same,Potency,[4],inactive
same,Potency,[5],inactive
same,outcome,[6],inactive
same,Potency,[7],inactive
same,Potency,[8],inactive
same,max response,CRL-7250,-5.26%
same,max response,HEK293,-15.1%
same,max response,NIH3T3,-0.109%
same,Potency,C33A,inactive
same,Potency,CASKI,inactive
same,Potency,Es-2,inactive
same,Potency,Hek293T,inactive
same,Potency,OV90,inactive
same,Potency,PA-1,inactive
same,Potency,Tov-21-G,inactive
same,Potency,Tov112D,inactive
C=C(C)C(=O)O[C@H]1[C@@H]2[C@H](C)C(=O)O[C@@H]2C[C@@H](C)[C@@H]2C=CC(=O)[C@]21C,Potency,[1],3.6 µM (active)
same,Potency,[2],inactive
same,Potency,[4],2.01 µM (active)
same,Potency,[5],inactive
same,outcome,[6],inactive
same,Potency,[7],inactive
same,Potency,[8],inactive
same,Potency,CRL-7250,2.86 µM (active)
same,Potency,HEK293,3.6 µM (active)
same,Potency,NIH3T3,8.05 µM (active)
same,Potency,C33A,12.6 µM (active)
same,Potency,Hek293T,5.62 µM (active)
same,Potency,OV90,3.55 µM (active)
same,Potency,PA-1,3.16 µM (active)
same,Potency,Tov-21-G,8.91 µM (active)
same,Potency,Tov112D,8.91 µM (active)
